# Test system: Plasmodium falciparum
# Assay: GSK_TCMDC: Inhibition of Plasmodium falciparum 3D7 in whole red blood cells, using parasite LDH activity as an index of growth. Test compounds present at 2uM
# Type: functional
row,SMILES,Inhibition
1,CCCNc1nc(NCc2c(C)cccc2C)nc(NC(C)(C)C)n1,91%
2,Cl.N=C(Cc1ccc(Cl)cc1)NCCN1CCCCCC1,93%
3,CC(=O)Nc1cccc(CNCc2ccc(-c3cnc(N4CCCC(C)(C)C4)nc3)cc2)c1.O=CO,93%
4,CCCC(C)NC(=O)c1cnn(-c2ccc(C(C)(C)C)cc2)c1OCc1ccc(Br)cc1 (stereo not given),84%
5,COc1cc(Nc2ccnc3ccc(C(F)(F)F)cc23)ccc1OCCCc1ccccc1,99%
6,CC=CC(=O)N1CCN(c2nccc(-c3ccc(C(C)(C)C)cc3)n2)CC1,95%
7,Cc1ccc2[nH]c(-c3ccccc3)cc(=NN=Cc3cccnc3)c2c1,99%
8,O=C(Nc1ccccc1)N(Cc1ccc(-c2ccc(CNCc3ccc4c(c3)OCO4)cc2)cc1)C1CCN(Cc2ccccc2)CC1.O=C(O)C(F)(F)F,98%
9,CC(C)c1sc(N2CCN(C)CC2)nc1C(=O)NCCc1cccc(Cl)c1.O=C(O)C(F)(F)F,91%
10,Cl.Cn1ccc(-c2cccc(Nc3ccnc4cc(-c5nccs5)ccc34)c2)n1,100%
11,CC(C)(C)C1CCC(CC2=C(C(=O)O)c3ccccc3C2=O)CC1 (stereo not given),91%
12,Cc1c2ccc(N(C)c3ccnc(Nc4ccc5c(c4)nc(NC(C)C)n5C)n3)cc2nn1C.Cl,100%
13,COc1cccc(C(=O)N2CCN(Cc3cccc(NC(=O)c4cccs4)c3)CC2)c1.O=C(O)C(F)(F)F,95%
14,COc1ccc2ccccc2c1CCCCN1CCN(CC(c2ccc(F)cc2)N2CCC2)CC1.O=C(O)C(F)(F)F (stereo not given),98%
15,CC(=O)Nc1ccc(C(=O)Nc2cccc(-c3ccc(-c4nc5cc(F)ccc5[nH]4)s3)c2)cn1,100%
16,CC(C)(C)c1ccccc1SC1=C(O)CC2(CCNCC2)OC1=O.Cl,99%
17,CCOC(=O)CCCc1cc(NC2CCN(C)CC2)nc(Nc2ccc(OC)cc2)n1,99%
18,Nc1nccc2ccc(OC3CCCCC3)cc12.O=CO,98%
19,O=C(Nc1ccc(OC2CCN(Cc3ccsc3)CC2)c(Cl)c1)c1cccs1.O=C(O)C(F)(F)F,94%
20,O=C(Nc1cccc(F)c1)NC1CCN(CCCCCNC(=O)C2CC2c2ccc(Cl)c(Cl)c2)CC1 (stereo not given),100%

row,SMILES,Inhibition
1,Cl.O=c1ccc2ncc(Cl)c3c2n1CC3CN1CCC(NCc2cc3c(cn2)OCCO3)CC1 (stereo not given),96%
2,COc1ccc(C2CCN(CCCCNC(=O)c3ccc(NC(=O)c4ccc(Cl)cc4)cc3)C2)c(OC)c1 (stereo not given),84%
3,O=C(Nc1ccc(Cn2ncc(N3CCCNCC3)c(Cl)c2=O)cc1)Nc1ccc(-c2ccccc2)cc1,93%
4,c1cncc(CN2CCCN(c3ccc4c(c3)CCN(Cc3ccc(-c5ncc[nH]5)cc3)CC4)CC2)c1,99%
5,N#Cc1ccccc1C1CCN(C2CCC(Nc3cc(-c4cccnc4)ccn3)CC2)CC1 (stereo not given),100%
6,O=C(Nc1ccc(OC2CCN(Cc3ccccc3)CC2)c(Cl)c1)c1ccco1.O=C(O)C(F)(F)F,96%
7,O=S(=O)(c1ccc2cc[nH]c2c1)N1CCC[C@@H]1CCN1CCC(c2c[nH]c3cnccc23)CC1,95%
8,O=S(=O)(c1ccccc1C(F)(F)F)C1CC2CCC(C1)N2S(=O)(=O)c1ccc(Cl)c(C(F)(F)F)c1 (stereo not given),97%
9,COc1cccc(-c2ccc(C(=O)NCC3CCCN(Cc4cccc(C(F)(F)F)c4)C3)s2)c1.O=C(O)C(F)(F)F (stereo not given),85%
10,COc1ccc(-n2nc(C)cc2C(=O)NCc2ccc(-c3c(C)noc3C)cc2)cc1,100%
11,CCCN(C(=O)c1ccccc1C)c1nnc(-c2cccc(C)c2)s1,91%
12,CCOc1ccc2[nH]c(C)cc(=NN=Cc3cccnc3)c2c1,100%
13,Cc1noc(-c2ccccc2)c1CN1CCCC2(CC(C(=O)NCc3cccc(F)c3F)=NO2)C1.O=C(O)C(F)(F)F (stereo not given),85%
14,Cc1cccc(Nc2nccc(Nc3cccc(C(=O)NCCN4CCOCC4)c3)n2)c1,91%
15,CC(=O)Nc1cccc(Nc2nccc(Nc3ccc(Oc4ccccc4)cc3)n2)c1.Cl,100%
16,Br.CC1(C)NC(N)=NC(=N)N1OCCOc1ccc(Cc2ccccc2)cc1,94%
17,O=C(c1cccc(-c2noc(C(F)(F)F)n2)c1)N1CCN(c2nsc3ccccc23)CC1,90%
18,COc1ccccc1N=C1SC(=Cc2cn(CC(=O)N3CCCc4ccccc43)c3ccccc23)C(=O)N1C1CCCCC1,100%
19,Cc1ccc2c(c1)nc(N)n2C[C@H](O)c1ccccc1,100%
20,CCN(CC)CCCC(C)Nc1ccnc2ccc(OC)cc12.Cl.O (stereo not given),100%

# Test system: Plasmodium falciparum
# Assay: GSK_TCMDC: Inhibition of Plasmodium falciparum Dd2 in whole red blood cells, using parasite LDH activity as an index of growth. Test compounds present at 2uM
# Type: functional
row,SMILES,Inhibition
1,CCCNc1nc(NCc2c(C)cccc2C)nc(NC(C)(C)C)n1,89%
2,Cl.N=C(Cc1ccc(Cl)cc1)NCCN1CCCCCC1,94%
3,CC(=O)Nc1cccc(CNCc2ccc(-c3cnc(N4CCCC(C)(C)C4)nc3)cc2)c1.O=CO,75%
4,CCCC(C)NC(=O)c1cnn(-c2ccc(C(C)(C)C)cc2)c1OCc1ccc(Br)cc1 (stereo not given),64%
5,COc1cc(Nc2ccnc3ccc(C(F)(F)F)cc23)ccc1OCCCc1ccccc1,51%
6,CC=CC(=O)N1CCN(c2nccc(-c3ccc(C(C)(C)C)cc3)n2)CC1,70%
7,Cc1ccc2[nH]c(-c3ccccc3)cc(=NN=Cc3cccnc3)c2c1,39%
8,O=C(Nc1ccccc1)N(Cc1ccc(-c2ccc(CNCc3ccc4c(c3)OCO4)cc2)cc1)C1CCN(Cc2ccccc2)CC1.O=C(O)C(F)(F)F,41%
9,CC(C)c1sc(N2CCN(C)CC2)nc1C(=O)NCCc1cccc(Cl)c1.O=C(O)C(F)(F)F,15%
10,Cl.Cn1ccc(-c2cccc(Nc3ccnc4cc(-c5nccs5)ccc34)c2)n1,94%
11,CC(C)(C)C1CCC(CC2=C(C(=O)O)c3ccccc3C2=O)CC1 (stereo not given),56%
12,Cc1c2ccc(N(C)c3ccnc(Nc4ccc5c(c4)nc(NC(C)C)n5C)n3)cc2nn1C.Cl,100%
13,COc1cccc(C(=O)N2CCN(Cc3cccc(NC(=O)c4cccs4)c3)CC2)c1.O=C(O)C(F)(F)F,95%
14,COc1ccc2ccccc2c1CCCCN1CCN(CC(c2ccc(F)cc2)N2CCC2)CC1.O=C(O)C(F)(F)F (stereo not given),51%
15,CC(=O)Nc1ccc(C(=O)Nc2cccc(-c3ccc(-c4nc5cc(F)ccc5[nH]4)s3)c2)cn1,97%
16,CC(C)(C)c1ccccc1SC1=C(O)CC2(CCNCC2)OC1=O.Cl,0%
17,CCOC(=O)CCCc1cc(NC2CCN(C)CC2)nc(Nc2ccc(OC)cc2)n1,17%
18,Nc1nccc2ccc(OC3CCCCC3)cc12.O=CO,41%
19,O=C(Nc1ccc(OC2CCN(Cc3ccsc3)CC2)c(Cl)c1)c1cccs1.O=C(O)C(F)(F)F,93%
20,O=C(Nc1cccc(F)c1)NC1CCN(CCCCCNC(=O)C2CC2c2ccc(Cl)c(Cl)c2)CC1 (stereo not given),12%

row,SMILES,Inhibition
1,Cl.O=c1ccc2ncc(Cl)c3c2n1CC3CN1CCC(NCc2cc3c(cn2)OCCO3)CC1 (stereo not given),29%
2,COc1ccc(C2CCN(CCCCNC(=O)c3ccc(NC(=O)c4ccc(Cl)cc4)cc3)C2)c(OC)c1 (stereo not given),0%
3,O=C(Nc1ccc(Cn2ncc(N3CCCNCC3)c(Cl)c2=O)cc1)Nc1ccc(-c2ccccc2)cc1,41%
4,c1cncc(CN2CCCN(c3ccc4c(c3)CCN(Cc3ccc(-c5ncc[nH]5)cc3)CC4)CC2)c1,33%
5,N#Cc1ccccc1C1CCN(C2CCC(Nc3cc(-c4cccnc4)ccn3)CC2)CC1 (stereo not given),78%
6,O=C(Nc1ccc(OC2CCN(Cc3ccccc3)CC2)c(Cl)c1)c1ccco1.O=C(O)C(F)(F)F,96%
7,O=S(=O)(c1ccc2cc[nH]c2c1)N1CCC[C@@H]1CCN1CCC(c2c[nH]c3cnccc23)CC1,0%
8,O=S(=O)(c1ccccc1C(F)(F)F)C1CC2CCC(C1)N2S(=O)(=O)c1ccc(Cl)c(C(F)(F)F)c1 (stereo not given),99%
9,COc1cccc(-c2ccc(C(=O)NCC3CCCN(Cc4cccc(C(F)(F)F)c4)C3)s2)c1.O=C(O)C(F)(F)F (stereo not given),18%
10,COc1ccc(-n2nc(C)cc2C(=O)NCc2ccc(-c3c(C)noc3C)cc2)cc1,92%
11,CCCN(C(=O)c1ccccc1C)c1nnc(-c2cccc(C)c2)s1,67%
12,CCOc1ccc2[nH]c(C)cc(=NN=Cc3cccnc3)c2c1,100%
13,Cc1noc(-c2ccccc2)c1CN1CCCC2(CC(C(=O)NCc3cccc(F)c3F)=NO2)C1.O=C(O)C(F)(F)F (stereo not given),28%
14,Cc1cccc(Nc2nccc(Nc3cccc(C(=O)NCCN4CCOCC4)c3)n2)c1,11%
15,CC(=O)Nc1cccc(Nc2nccc(Nc3ccc(Oc4ccccc4)cc3)n2)c1.Cl,99%
16,Br.CC1(C)NC(N)=NC(=N)N1OCCOc1ccc(Cc2ccccc2)cc1,26%
17,O=C(c1cccc(-c2noc(C(F)(F)F)n2)c1)N1CCN(c2nsc3ccccc23)CC1,81%
18,COc1ccccc1N=C1SC(=Cc2cn(CC(=O)N3CCCc4ccccc43)c3ccccc23)C(=O)N1C1CCCCC1,99%
19,Cc1ccc2c(c1)nc(N)n2C[C@H](O)c1ccccc1,74%
20,CCN(CC)CCCC(C)Nc1ccnc2ccc(OC)cc12.Cl.O (stereo not given),0%

# — ChEMBL document CHEMBL1157539, “Thousands of chemical starting points for antimalarial lead identification” (Nature, 2010)
